Data reported in PubChem BioAssay (EPA / NIEHS).
The source made the active and inactive calls. Rule for the calls: active = hit-call score of the fitted dose curve at least 0.9, where 1 is the maximum; inactive = score below 0.9.

Read-out: Matrix Metallopeptidase 1 (MMP1), MMP1 (gene 4312)
Assay: BSK_BE3C_MMP1: BioMAP Diversity Plus: BE3C Assay for Matrix Metallopeptidase 1 (MMP1) Biomarker Activity (AID 2283024)
Details: primary human bronchial epithelial cells; actives raise or lower the signal
How it was run: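 ELISA measurement of MMP-1 after 24 h compound exposure of primary human bronchial epithelial cells. Changes in either direction fitted relative to DMSO; parallel SRB staining checked overt cytotoxicity.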

Structure (SMILES)	outcome	AC50
CCn1c2ccccc2c2cc(N)ccc21	inactive	
COC(=O)c1ccc(C)cc1	inactive	
CN(CCOc1ccc(CC2SC(=O)NC2=O)cc1)c1ccccn1 (configuration not stated)	inactive	
CC(=O)/C=C/C1=C(C)CCCC1(C)C	inactive	
BrC1CCC(Br)C(Br)CCC(Br)C(Br)CCC1Br (configuration not stated)		1.16 µM (active)
O=C(O)C[C@H](O)C[C@H](O)/C=C/c1c(C2CC2)nc2ccccc2c1-c1ccc(F)cc1	inactive	

Read-out: not listed separately
Assay: BSK_3C_Vis: BioMAP Diversity Plus: 3C Assay for Morphology Visualization (AID 2283025);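 note: fitted both ways so gain or loss versus DMSO counts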;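 for AC50: light microscopy image of cell morphology used as background control; cells imaged 24 h after dosing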
Details: primary human endothelial cells (HUVEC)
How it was run: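 Light-microscopy visualization of HUVEC cultures at 24 h post-treatment, with DMSO as baseline for bidirectional fitting.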

Structure (SMILES)	AC50	outcome
CCn1c2ccccc2c2cc(N)ccc21	8.8 µM (active)	
COC(=O)c1ccc(C)cc1		inactive
CN(CCOc1ccc(CC2SC(=O)NC2=O)cc1)c1ccccn1 (configuration not stated)		inactive
CC(=O)/C=C/C1=C(C)CCCC1(C)C		inactive
BrC1CCC(Br)C(Br)CCC(Br)C(Br)CCC1Br (configuration not stated)	8.03 µM (active)	
O=C(O)C[C@H](O)C[C@H](O)/C=C/c1c(C2CC2)nc2ccccc2c1-c1ccc(F)cc1	3.47 µM (active)	
